Screening results deposited in PubChem BioAssay by several laboratories.
Hits are enriched below; roughly 0.82% of the tested compounds scored in any of these assays.
C-LANA FP: KSHV C-LANA DNA binding inhibition | MBP-C-LANA/FAM-LBS DNA binding, fluorescence polarization | inhibition, % at 9 µM | 340,000 tested, 0.078% active | AID 504423;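 active = highest replicate inhibition at or above 60% at 9 µM, even if other replicates fall short; inactive = all replicates below 60% inhibition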
Keap1 Nrf2 FP: Keap1-Nrf2 (human) interaction inhibition. inhibition, % at 9.4 µM. Keap1 Kelch-Nrf2 peptide fluorescence polarization, 1536-well. 340,000 tested, 0.15% active. Q14145; in the data active = inhibition above about 12%; inconclusive = no clear call, values can overlap the other calls; inactive = below about 7.3%;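 also: human Keap1 Kelch domain with fluorescein labeled Nrf2 9mer peptide probe; higher means more block of Keap1 binding to Nrf2 peptide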
cardiac RTF act: increases calcium sensitivity of human cardiac regulated thin filaments; 340,000 tested, 0.24% active; IANBD-labeled TnC RTF fluorescence at EC20 calcium; 0% EC20 calcium, 100% full calcium; activation, % at 7.2 µM;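 active = activation above the mean over all tested compounds plus 3 SD, cut at about 30% in these data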;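 also: rise in fluorescence read as greater calcium sensitivity of cardiac thin filaments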
RTF Ca sens inh: cardiac RTF calcium desensitization; inhibition, % at 7.15 µM; IANBD-labeled cardiac RTF, Ca2+ fluorescence; AID 493244; P19429+P45379; 340,000 tested, 0.12% active;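 active = inhibition above the mean inhibition of all tested compounds plus 3 SD, cut at about 17% in these data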;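 also: assay run at fixed EC70 calcium of 1.6 mM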
E coli Lon inh: inhibitors of E. coli Lon protease; P0A9M0; purified E. coli Lon protease, fluorescence polarization; inhibition, % at 7.94 µM; 360,000 tested, 0.42% active; AID 602123; in the data active = inhibition above about 13%, passing the limit was not always enough
Target sequence (P0A9M0 whole entry, looked up): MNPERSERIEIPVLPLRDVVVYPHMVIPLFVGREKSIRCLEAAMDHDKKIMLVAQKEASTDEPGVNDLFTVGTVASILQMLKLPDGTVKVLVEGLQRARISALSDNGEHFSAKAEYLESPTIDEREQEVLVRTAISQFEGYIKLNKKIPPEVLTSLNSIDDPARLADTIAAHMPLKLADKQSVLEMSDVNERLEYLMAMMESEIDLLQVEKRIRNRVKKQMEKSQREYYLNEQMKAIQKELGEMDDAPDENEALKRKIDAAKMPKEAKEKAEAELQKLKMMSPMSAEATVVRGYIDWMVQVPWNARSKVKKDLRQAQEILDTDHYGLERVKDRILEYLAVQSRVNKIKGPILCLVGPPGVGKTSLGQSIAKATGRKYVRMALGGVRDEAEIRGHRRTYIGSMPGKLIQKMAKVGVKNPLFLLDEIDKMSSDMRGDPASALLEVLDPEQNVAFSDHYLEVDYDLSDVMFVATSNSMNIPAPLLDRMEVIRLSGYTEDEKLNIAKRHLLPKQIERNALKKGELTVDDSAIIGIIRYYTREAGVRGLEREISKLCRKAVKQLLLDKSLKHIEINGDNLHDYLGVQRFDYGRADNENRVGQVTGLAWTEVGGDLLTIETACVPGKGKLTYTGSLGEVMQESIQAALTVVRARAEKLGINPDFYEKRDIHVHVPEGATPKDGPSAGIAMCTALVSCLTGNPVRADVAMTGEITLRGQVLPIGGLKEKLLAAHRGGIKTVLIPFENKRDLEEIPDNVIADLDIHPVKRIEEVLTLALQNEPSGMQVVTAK
eLon confirm: E. coli Lon inhibition confirmation; shares compounds with E coli Lon inh; purified E. coli Lon, fluorescence polarization; inhibition, % at 7.94 µM; 1,400 tested, 31% active; AID 602230; in the data active = inhibition above about 16%
Numbers stand for hits; 0 = inactive; ? = inconclusive; - = not tested or not shown; + = active, no number.

SMILES | C-LANA FP | Keap1 Nrf2 FP | cardiac RTF act | RTF Ca sens inh | E coli Lon inh | eLon confirm
CCOC(=O)Cn1c(=O)c(-c2ccccc2N)nc2ccccc21 | 0 | 0 | 0 | 0 | 0 | -
O=[N+]([O-])c1cnc(Sc2ccncn2)s1 | 0 | 0 | 0 | 0 | 0 | -
CC(C)(C)c1cc[n+](-c2[nH]c(=O)sc2/C=N/NC(=O)c2ccccc2[O-])cc1 | 0 | 0 | 0 | 0 | 43.3 | 35.8
COc1ccccc1C(=O)Oc1ccc2c(c1)O/C(=C\c1ccncc1)C2=O | 0 | 0 | 35.0 | 0 | 27.7 | 49.3
COc1cccc(CN(C)C(=O)c2cc(-c3ccc(OC)c(OC)c3)nc3ccccc23)c1 | 0 | 0 | 0 | 0 | 20.2 | 0
COc1cccc(C2C3CN(C)CC=C3C(C#N)=C(N)C2(C#N)C#N)c1OC (stereo unspecified) | 0 | 0 | 0 | 0 | 53 | 16
Cn1cc(S(=O)(=O)NC2CCCCCC2)c(=O)n(C)c1=O | 0 | 0 | 0 | 0 | 0 | -
CCC(CCC(=O)Nc1cccc([N+](=O)[O-])c1)C(=O)O (stereo unspecified) | 0 | 0 | 0 | 0 | 0 | -
CC(=O)Nc1cc(-c2cccnc2)cn2c(-c3ccc(F)cc3)cnc12 | - | - | - | - | 0 | -
CCC(=O)N(CCc1ccc(OC)c(OC)c1)Cc1cc2ccc(C)cc2n2nnnc12 | 0 | 0 | 0 | 0 | 16 | 0
Cc1ccc(S(=O)(=O)N2[C@@H](c3ccccc3)C(C(=O)O)=CC[C@H]2c2ccc(C(C)C)cc2)cc1 | 0 | 0 | 0 | 0 | 0 | -
CC(C)CCCNc1nc(N2CCOCC2)nc(N2CCOCC2)n1 | 0 | 0 | 0 | 0 | 84 | 0
CC(=O)Nc1ccc(NC(=O)CSc2ccc(-c3ccco3)nn2)cc1 | 0 | 0 | 0 | 0 | 17.2 | 0
O=C(O)/C=C\C(=O)NC1CCCCC1 | 0 | 0 | 0 | 0 | 28 | 0
COc1ccccc1CCNC(=O)C(=O)NCC1OCCN1S(=O)(=O)c1ccc(Cl)cc1 (stereo unspecified) | 0 | 0 | 0 | 0 | 16 | 0
CN1CC=C2C(C#N)=C(N)C(C#N)(C#N)[C@H](c3cccc(Cl)c3)C2C1 (stereo partly specified) | 0 | 0 | 0 | 0 | 23 | 17
COc1ccc(C(=O)N=C2SC3CS(=O)(=O)CC3N2c2ccccc2)cc1OC (stereo unspecified) | 0 | 0 | 0 | 0 | 19 | 0
O=C(NCc1ccccc1)c1cccc(COc2ccc3c(c2)CCC3)c1 | 0 | 0 | 0 | 0 | 0 | -
O=C(CC1C=CCC1)Nc1ccccc1 (stereo unspecified) | 0 | 0 | 0 | 0 | 50 | 0
Cc1noc(NS(=O)(=O)c2ccc(NC(=O)COc3ccccc3)cc2)c1C | 0 | 0 | 0 | 0 | 0 | -
Cc1ccc([C@H]2C(C(=O)O)=CC[C@@H](c3ccc(C(C)C)cc3)N2S(=O)(=O)c2ccc(C)cc2)cc1 | 0 | 0 | 0 | 0 | 16.3 | 0
CN(C)Cc1cc(O)c(CN(C)C)cc1O | 0 | 0 | 0 | 0 | 32.1 | 0
COc1ccc(C2OC(CCc3ccccc3)CC3=C2C(=O)OC(C)(C)O3)cc1 (stereo unspecified) | - | - | - | - | 0 | -
CN1C(=O)N(CC(=O)c2ccc3c(c2)OCO3)C(=O)C12CCCCC2 | - | - | - | - | 0 | -
Cc1nc2ccc(C(=O)N(C)Cc3ccco3)cn2c1N(C)C(=O)CCc1ccccc1 | - | - | - | - | 0 | -
SMILES | C-LANA FP | Keap1 Nrf2 FP | cardiac RTF act | RTF Ca sens inh | E coli Lon inh | eLon confirm
COc1ccc(NC(=S)N=Nc2c(O)[nH]c3ccccc23)cc1 | 0 | 0 | 0 | 0 | 0 | -
CC(C)[C@H](NC(=O)OC(C)(C)C)C(=O)N1CCC(C(=O)N[C@@H](C)C(=O)Nc2ccc(F)cc2)CC1 | 0 | 0 | 0 | 0 | 19 | 0
CCC1(c2ccccc2)NC(=O)N(CC(=O)Nc2cc(Cl)ccc2N2CCOCC2)C1=O (stereo unspecified) | 0 | 0 | 0 | 0 | 17 | 0
O=C(O)CN1C(=O)C(=O)N(Cc2ccc(Cl)cc2Cl)C1=O | 0 | 0 | 0 | 0 | 18 | 17
CCOC(=O)NC(=O)/C(C#N)=C\Nc1sccc1C(=O)OC | 0 | ? | 0 | 0 | + | 0
Cc1cc(C)cc(C(=O)Nc2ccncc2)c1 | 0 | 0 | 0 | 0 | 19 | 0
O=C1c2cccc3c([N+](=O)[O-])ccc(c23)C(=O)N1Cc1cccnc1 | 0 | ? | 0 | 0 | 50.9 | 74.7
Cc1ccc(CSc2nnc(SCC(=O)N/N=C/C=C/c3ccco3)s2)cc1 | 0 | 0 | 0 | 0 | 0 | -
CCCCCCn1c(=O)n2n(c1=O)C[C@]1(OC(=O)NCc3ccco3)CN(S(=O)(=O)c3ccc(C)cc3)C[C@]1(O)C2 | - | - | - | - | 0 | -
C[C@@H](CO)NC(=O)c1[nH]cnc1C(=O)Nc1ccc(CNC(=O)OC(C)(C)C)cc1 | - | - | - | - | 0 | -
